Experimental data: the supplement of paper PMC6555819

System: VDR:RXRa (NR concentration 270 nM, RXRa partner concentration 90 nM)
Experiment: PBM binding z-score (relative to random genomic background probes); higher = stronger binding; sequences stand for … in GC…GCGATTGACAGCGTAGAATGAAGG
Procedure: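 Protein-binding microarray (Agilent 4x180K custom design, double-stranded 60-nt probes: 5' GC cap, 34-nt variable region, 24-nt constant primer region; full probe sequence given). Purified or IVT nuclear receptor:RXRα heterodimers (3:1 NR:RXRα, mostly 270:90 nM) or homodimers were incubated for 1 h in PBS with 2% milk and no ligand, then detected with Alexa488 antibodies. Fluorescence from o1-orientation probes (~5 replicates averaged) was converted to z-scores against 500 random hg19 background probes. Variable regions are seed direct-repeat (DR0–DR5) sites, all their single-nucleotide variants and half-site ablations.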

| Sequence | PBM binding z-score |
| --- | --- |
| CCTTACGGGTCACGAGGTTATAGTACGACGAGCG | 5.35 |
| TCTATTAGTTGATTAGGGCAAGCGAAACAGCGGA | 0.402 |
| CAAACTAGGTCACAGAGGTCAATGTCCGTGCGTA | 7.62 |
| GCTTACGGGTCAAAGTTTATAGCATGAATAGAAT | 4.3 |
| CTAGCAAGGTGAACAAGGTCGTTGATTACTATTC | 6.05 |
| ACCGACAGGTGATGAAGGTAACTCAGGCTATCAT | -0.148 |
| GCAGACAGATGAAACGCAGGTAACTCAGGGTGGC | -0.643 |
| CGAACTAGGGCATCCAGGACAGTGAATACATTGA | 0.492 |
| AGAACGAGGGGAATGAGTTGATAGCACGGGTGGC | 2.09 |
| CCAGACAGGTGAAAGGTAAGTCAGTCTGGTACGC | 0.522 |
| TCATATAGGTAAAAGGAGAAAGTCGGTGTGGTAA | 0.929 |
| TAGCCTAGGTCATGGACCAGTATACCACGCGAAC | 2.13 |
| CGAACTCGGTCAGAACAGGACAGTGAAGGATGAT | -0.191 |
| AGAATTAGGTTATACGTAGATCAGGGAAGAAAGT | 0.22 |
| ATCTCTAGGTAACCAAGCTCAGTGAATGCCGAAC | -0.169 |
| GCAGACAGGTGCAACGCAGGTAACTCAGGGTGGC | -0.467 |
| CCGAGTAGGTTATGAGGCATTCAGGCAACGGTGA | -0.286 |
| CTACCAAGGTGAACAAGGTCGTTGAGTACTATTC | 6.19 |
| GCGACTGGGGCATCTGCAGGTTACCATAACTTAA | -0.144 |
| TCATATAGGTAAAGGTGAAAGCCGAACGATATGA | 0.743 |

| Sequence | PBM binding z-score |
| --- | --- |
| GCTCGGAGGACAAGGTCAGAGCTTTGTCCGTAGA | 1.34 |
| TTACCAAGGTGAAAGGTCGTTCATGCACGCCTTG | 3.53 |
| TCATATAGGTAAATGCTAGGTGAATGTCCGATCT | 0.74 |
| CCTTACGGGTCATTGACAGGTTATAGCATTTGGA | 4.11 |
| ATCGAAAGGTCGACGAGGTGAGTACACACCGTTT | 5.59 |
| GTACCAAGGTGAATAGGTTGTTGATGAGTAGGCG | 1.38 |
| CCTGCTAGGTCAATGGTCGGCTAAAGCAGCTCGC | 1.07 |
| CAAACTAGGTCACGGAAGGTCAAAGTCGAATGAC | 6.69 |
| TCATATAGGTAATACAGGTGAAAGCCGGCATCTA | 1.2 |
| CAAACTAGGACAAAGGTCAAAGTCGAGCCAACCA | 4.93 |
| CAGCCTAGGTCAGGGCCAGTATTGGAGGAACGTT | -0.0862 |
| ATCTCTAGGTAAAAGTTCAGAGAATCCCGAGGAT | 1.43 |
| CCTACTGGGCCAAAGGTCATGGATTCCAATGCTC | 4.85 |
| ACTATTAGGTGACTTAGGGCAACCGATACGACGC | 0.474 |
| TCTTGTAGATCAAATGTTAAGAAAGCCGAAGCCT | 0.366 |
| TCGAGTAGGTTCCCAATGGGGCATTCAGCTTTCT | -0.37 |
| CCTGCTAGGTCATCGTCAGCTAATCTACAGTATG | 1.87 |
| CGTCCACGGTCAAGGTCAGTGAAAGAGACTCGAA | 1.43 |
| TCTAGCAGGCCAGAGGGTCCCTCAAGAGGTACGG | -0.431 |
| TCATATAGGTAAAGGTGAACGTCGAACGATATGA | 0.748 |
